Screens: PubChem, National Center for Advancing Translational Sciences (NCATS)
This is a sample that favours compounds with a hit; in the whole collection about 2% have one here.
PKM2 act = qHTS Assay for Activators of Human Muscle isoform 2 Pyruvate Kinase; Potency, µM (titrated, usually from 57.5 µM), without a hit: at the top dose activation, hits mostly activators; purified PKM2, Kinase-Glo ATP luminescence, activation; response scale: 0% is enzyme alone, no compound; 260,000 tested, 0.34% active; AID 1631, 2009; also: potency is read from the fitted curve at half-maximal effect; % is scaled to controls: 0 for no effect and ±100 for the full control effect; nearly all actives have a fitted effect of over 55% in size
Target sequence (P14618 whole entry, looked up, canonical isoform): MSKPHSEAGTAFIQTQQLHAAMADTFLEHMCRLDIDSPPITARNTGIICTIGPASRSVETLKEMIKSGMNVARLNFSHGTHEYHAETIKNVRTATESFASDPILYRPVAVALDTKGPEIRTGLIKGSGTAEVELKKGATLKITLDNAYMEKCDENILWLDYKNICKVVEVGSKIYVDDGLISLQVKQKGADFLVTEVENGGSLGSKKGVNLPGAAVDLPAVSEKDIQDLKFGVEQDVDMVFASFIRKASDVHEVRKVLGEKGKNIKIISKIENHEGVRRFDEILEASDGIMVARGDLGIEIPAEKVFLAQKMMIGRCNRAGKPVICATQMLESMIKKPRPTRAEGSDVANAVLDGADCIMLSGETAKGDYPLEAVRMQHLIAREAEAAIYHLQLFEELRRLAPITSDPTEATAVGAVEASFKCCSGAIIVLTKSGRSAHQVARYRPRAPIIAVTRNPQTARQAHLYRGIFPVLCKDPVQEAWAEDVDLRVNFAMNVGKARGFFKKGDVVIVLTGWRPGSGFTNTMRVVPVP
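Kinase-Glo luminescence reports ATP generated from ADP (0.1 mM) and PEP (0.5 mM) by purified hPK-M2 after 1 h at room temperature, pH 7.2 imidazole buffer; intermediate enzyme activity allows detecting inhibitors and activators.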
IL2 activator = qHTS of IL-2 Activators; 360,000 tested, 0.065% active; activation, % (series mostly up to about 46 µM); IL-2 activation reporter assay, cell-based qHTS; stimulated with anti-CD3/CD4/CD28 beads; in transgenic mouse T cells; AID 652025, 2013; in the data active = activation above about 50%; inconclusive = mostly about 30% to 49%; also: 0% is about no effect
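Quantitative HTS in unstimulated transgenic mouse T cells, with memory T cells as non-tolerant control and PMA/ionomycin as tolerance-bypass control. Compound pretreatment lasted 60 minutes before 18 h bead stimulation; EGFP/DsRed fluorescence read.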
NPSR antag = qHTS Assay for Antagonists of the Neuropeptide S Receptor: cAMP Signal Transduction | Q6W5P4 | CHO-NPSR cells, cAMP TR-FRET, antagonist mode | Potency, µM (doses to about 38.3 µM), without a hit: at the highest dose activity change, negative = inhibition, most hits filed as inhibitors | 220,000 tested, 1% active | AID 1461, 2008; also: potency is read from the fitted curve at half-maximal effect; % is scaled to controls: 0 for no effect and ±100 for the full control effect; nearly all actives have a fitted effect of over 50% in size
ClpP mod = qHTS Assay for Activators of ClpP. ATP-dependent Clp protease proteolytic subunit (Bacillus subtilis (strain 168)), P80244. purified B. subtilis ClpP, FRET peptide cleavage, 20 min. Potency, µM (top dose mostly 57.5 µM), for the others: top-dose activity change, negative = active. 340,000 tested, 1.9% active. AID 651965, 2013; active = well fitted falling curve with a large enough effect; inconclusive = small, poorly fitted or top-dose-only effect; inactive = no such curve, though single readings can be large or run the other way; also: potency is read from the fitted curve at half-maximal effect; the source files actives as falling curves though it sought activators and does not explain the sign; nearly all actives have a fitted effect of over 65% in size
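Purified B. subtilis ClpP, 10 microg/mL final in Tris/HCl pH8 with KCl, BSA, glycerol and Tween-20, cleaved an Abz/nitrotyrosine-quenched decapeptide. Fluorescence (ex 320, em 430) was read at 0 and 20 min at room temperature. Delta was normalized to 5.8 microM ADEP and DMSO/no-enzyme controls.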
* = called active by the depositor; ? = inconclusive; / = no result shown; ! = not active in a repeat; [ ] = remark or other dose. Unless noted, calls follow the shape of the dose curve; as a rule, active = well fitted curve in the direction sought with a large enough effect; inconclusive = small, poorly fitted or top-dose-only effect, or another doubt; inactive = no such curve, though single readings can be large; an effect the other way counts as inactive or inconclusive.

SMILES	PKM2 act	IL2 activator	NPSR antag	ClpP mod
COc1cc(C=O)cc(Br)c1OCC(N)=O	4%	0	10%	/
O=C(O)CCC(=O)Nc1ccc(-n2ccc(C(F)(F)F)n2)cc1	-6%	0	6%	/
CCc1cccc(C)c1NC(=O)C1CCN(S(=O)(=O)c2cccc3nonc23)CC1	/	/	/	3%
CCc1ccc(NC(=O)CSc2nnc(C3CC3)n2CC2CCCO2)cc1 (stereo not drawn)	1%	0	/	0%
O=C(Nc1ccc([N+](=O)[O-])cc1)NN1CCCCCC1	/	-1	/	-2%
CC(C1=C(CCN(C)C)Cc2ccccc21)c1ccccn1 (stereo not drawn)	/	-4	/	32µM*
O=C1C(NS(=O)(=O)c2cccs2)=C(N2CCN(c3cccc(C(F)(F)F)c3)CC2)C(=O)c2ccccc21	-11%	2	10µM*	4%
O=C(Nc1ccc2nc(SCC(=O)N3CCCc4ccccc43)sc2c1)c1cccc(Cl)c1	/	/	/	14µM*
CCOCCCNc1nc2c(C)cccn2c(=O)c1/C=C1\SC(=S)N(CC(C)C)C1=O	-4%	1	-1%[46.1 µM]	-3%
CCN(C(=O)CSc1nc(-c2ccc(C(C)C)cc2)no1)c1ccccc1	/	/	/	-5%
Cc1ccc(C)c(S(=O)(=O)c2nnn3c2nc(NC2CCCCC2)c2sccc23)c1	/	/	/	35µM*
COc1ccc(NC(=O)c2oc3ccc(S(=O)(=O)N(C)C4CCCCC4)cc3c2C)cc1Cl	/	/	/	28µM*
O=C1CCCc2c1cc(C(=O)O)c(=O)n2-c1ccccc1	-3%	1	4%	/
C=Cc1ccc(Cn2c(C(=O)O)c(CNC3CCCCC3)c3ccc(C)cc32)cc1	/	/	/	-5%
CCOP(=O)(c1ccccc1)c1nc(-c2ccccc2Cl)oc1N1CCCCC1 (stereo not drawn)	-4%	-1	?	20µM*
O=c1[nH]cnc2c1C1(CCCC1)Cc1ccccc1-2	-6%	1	?	13µM*
CCC(=O)NC(c1ccccc1Cl)c1c(O)ccc2ccccc12 (stereo not drawn)	-4%	0	-21%	-27%
COc1ccc(-c2cc(C(=O)NCCN3CCOCC3)c3ccccc3n2)cc1	-6%	0	7%[46.1 µM]	35µM*
COc1cccc(NC(=O)CSc2ccc3nnc(-c4ccncc4)n3n2)c1	1.8µM*	1	-3%[46.1 µM]	0%
O=[N+]([O-])c1cc(C(F)(F)F)ccc1Sc1ccccn1	2%	0	10%	2%
O=C(c1cc(Br)c[nH]1)N1CCCCC1	/	0	/	1%
Cc1cc(C)c(OCC(=O)Nc2ccc(NC(=O)c3ccco3)cc2)c([N+](=O)[O-])c1	4%	-1	-3%	32µM*
CN(CC(=O)Nc1cccc(S(=O)(=O)N2CCCC2)c1)Cc1ccccc1	/	-1	/	25µM*
Cc1ccc(-c2[nH]c(-c3ccc(Cl)cc3)nc2SCC(=O)NCC2CCCO2)cc1 (stereo not drawn)	-3%	-2	-43%	4%
Cc1ccc(-c2cc3ccccc3nc2N2CCOCC2)cc1	-3%	2	-48%	/
SMILES	PKM2 act	IL2 activator	NPSR antag	ClpP mod
COCCCNC(=O)CSc1nc(-c2ccccc2)[nH]c1-c1ccc(C)cc1	/	/	/	25µM*
COC(=O)c1c(-c2cccs2)csc1NC(=O)c1ccc(Cl)cc1	/	/	/	-10%
CC1CN(C(=O)/C=C/c2ccc3c(c2)OCO3)CC(C)O1 (stereo not drawn)	11%	1	-4%[46.1 µM]	28µM*
CCNC(=O)COc1ccc(S(=O)(=O)Nc2ccccc2)cc1	24%	-2	-3%[46.1 µM]	0%
CCN1CCCC1Cn1cnc2c([nH]c3ccc(Cl)cc32)c1=O (stereo not drawn)	0%	-2	-3%[46.1 µM]	-23%
N=c1c(C(=O)NCc2ccc(F)cc2)cc2c(=O)n3ccccc3nc2n1Cc1cccnc1	-1%	178*	-12%[46.1 µM]	7.1µM*
CSCC[C@H](NC(=O)COc1ccc(Cl)cc1)C(=O)N1CCC2(CC1)NCCc1[nH]cnc12	/	1	/	1%
COc1cc2c(-c3ccccc3C)nc3c(c(C)nn3-c3ccccc3)c2cc1OC	/	/	/	5%
CCOc1ccc2nc(NCCNC(=O)Nc3cccc(C)c3)c(C#N)cc2c1	-3%	1	5%[46.1 µM]	16µM*
Cc1cc2oc(=O)c(CC(=O)O)c(C)c2c2occ(-c3ccc(F)cc3)c12	/	/	/	28µM*
O=C(NCc1ccc(Cl)cc1)c1cc2c(s1)-c1ccccc1SC2	/	/	/	32µM*
CCOc1ccc2nc(NC(=O)CSc3nc(SC)ns3)sc2c1	-2%	0	-14%[46.1 µM]	28µM*
CCc1cc2c(=O)c(-c3nc4ccccc4[nH]3)coc2c(CN2CCCCC2C)c1O (stereo not drawn)	0%	1	20%[7.67 µM]	0%
CCN(CC)C(=O)Sc1cccc2cccnc12	2%	-1	-7%[46.1 µM]	28µM*
O=S(=O)(Nc1ccc2c(c1)oc1ccccc12)N1CCCC1	0%	-3	-14%[46.1 µM]	?
CCOC(=O)N1CCN(C(=S)Nc2ccc3nc(N4CCN(CC)CC4)cc(C)c3c2)CC1	0%	-3	9%	16µM*
Cc1ccc(S(=O)(=O)N/N=C/c2cn(C)nc2C)cc1	-3%	0	11%[46.1 µM]	-1%
Cc1ccc(CN2CCN(/N=C/c3sccc3C)CC2)c(C)c1	-5%	0	-11%	28µM*
COc1ccc2[nH]c(C)cc(=O)c2c1	17%	0	12%[46.1 µM]	25µM*
COc1ccc(C(CNC(=O)c2cccc(S(=O)(=O)N3CCOCC3)c2)N2CCOCC2)cc1 (stereo not drawn)	/	-6	/	1%
CCc1ccc(C(=O)Nc2cccc(-c3nc4cc(C(C)C)ccc4o3)c2)cc1	/	/	/	25µM*
O=C(NN=C1C2CC3CC(C2)CC1C3)c1cc(Cl)ccc1O	0%	2	-8%[46.1 µM]	28µM*
Cn1nnc2c(NCc3ccco3)nccc21	8%	-1	3%[46.1 µM]	16µM*
CCSCCOC(=O)C1=C(C)NC2=C(C(=O)CCC2)C1c1coc2ccccc2c1=O (stereo not drawn)	2%	-3	21%[46.1 µM]	4%
COC(=O)c1cn(NC(=O)/C=C/c2cc(OC)ccc2OC)c(=O)c2ccccc12	0%	1	-8%	28µM*
SMILES	PKM2 act	IL2 activator	NPSR antag	ClpP mod
O=C1CCCc2c1cc(C(=O)NC1CCSC1=O)c(=O)n2-c1ccccc1 (stereo not drawn)	-20%	1	-18%[46.1 µM]	25µM*
O=C(NCc1nnc2c(C(F)(F)F)cc(Cl)cn12)c1ccco1	14µM*	-3	/	-24%
CCOC(=O)C1(C)CCN1C(=O)c1cc(C)oc1C (stereo not drawn)	/	0	/	1%
O=C(Nc1ccc(-c2nc3ccccc3o2)cc1)c1cccnc1	3%	1	-17%[46.1 µM]	-2%
CCC(C)NC(=O)CSC1=Nc2ccccc2C2=NC(CC(=O)NCc3ccccc3)C(=O)N12 (stereo not drawn)	-1%	1	6%[46.1 µM]	28µM*
CCC(=O)N1CCN(c2ccc(NC(=O)c3ccc([N+](=O)[O-])o3)cc2Cl)CC1	-1%	-7	5µM*	/
